Reference: PMC4081100, “A DNA-binding-site landscape and regulatory network analysis for NAC transcription factors in Arabidopsis thaliana”

Key:
Assay in all cases: universal protein binding microarray (PBM); transcription factors of Arabidopsis thaliana; high values mean tight binding
GST-ANAC092(1-176) = molecular target: T1, GST-ANAC092(1-176) (Arabidopsis thaliana, UniProt Q9FKA0 1-176); settings: protein: recombinant; tags: GST; chain copies: 2; dsDNA, one strand shown
T1 sequence: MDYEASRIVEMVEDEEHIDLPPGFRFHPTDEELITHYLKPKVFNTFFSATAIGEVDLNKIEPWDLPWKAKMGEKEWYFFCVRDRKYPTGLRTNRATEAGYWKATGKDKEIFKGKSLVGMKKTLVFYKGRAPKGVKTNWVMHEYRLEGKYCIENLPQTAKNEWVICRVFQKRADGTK
Method in brief: (§1)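 Each value is a normalised enrichment score (E-score) describing binding. The GST-tagged proteins, NAC-domain, full-length or DNA-binding-domain, were induced in cells (zinc-finger proteins with zinc acetate added) and purified on glutathione–Sepharose 4B. They were applied at 200 to 500 nM final, in duplicate, to double-stranded custom all-10-mer Agilent 4 × 180K arrays, and gapped and ungapped 8-mers were scored.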

GST-ANAC019 NAC domain = molecular target: T2, GST-ANAC019 NAC domain (Arabidopsis thaliana, UniProt Q9C932 14-162); settings: protein: recombinant; tags: GST; chain copies: 2; dsDNA, one strand shown
T2 sequence: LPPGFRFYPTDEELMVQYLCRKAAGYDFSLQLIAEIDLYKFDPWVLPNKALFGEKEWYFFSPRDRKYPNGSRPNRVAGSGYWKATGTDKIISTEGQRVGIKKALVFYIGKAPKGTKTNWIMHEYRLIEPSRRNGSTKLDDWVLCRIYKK
Method in brief: as §1

GST-ANAC055(1-171) = molecular target: T3, GST-ANAC055(1-171) (Arabidopsis thaliana, UniProt Q9LDY8 1-171); settings: protein: recombinant; tags: GST; chain copies: 2; dsDNA, one strand shown
T3 sequence: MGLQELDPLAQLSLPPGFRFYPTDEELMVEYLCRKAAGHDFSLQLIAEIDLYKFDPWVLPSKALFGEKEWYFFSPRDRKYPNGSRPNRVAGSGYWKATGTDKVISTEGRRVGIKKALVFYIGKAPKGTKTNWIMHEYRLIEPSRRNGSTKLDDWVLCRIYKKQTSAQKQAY
Method in brief: as §1

GST-ATAF1 NAC domain = molecular target: T4, GST-ATAF1 NAC domain (Arabidopsis thaliana, UniProt Q39013 7-158); settings: protein: recombinant; tags: GST; chain copies: 2; dsDNA, one strand shown
T4 sequence: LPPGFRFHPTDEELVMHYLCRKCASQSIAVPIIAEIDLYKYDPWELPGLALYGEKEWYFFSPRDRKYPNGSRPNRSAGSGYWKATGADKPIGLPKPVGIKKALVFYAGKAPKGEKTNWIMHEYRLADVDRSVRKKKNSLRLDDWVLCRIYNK
Method in brief: as §1

[1] = molecular target: T5, GST-ANAC092(1-285) full length (Arabidopsis thaliana, UniProt Q9FKA0 1-285); settings: protein: recombinant; tags: GST; chain copies: 2; dsDNA, one strand shown
T5 sequence: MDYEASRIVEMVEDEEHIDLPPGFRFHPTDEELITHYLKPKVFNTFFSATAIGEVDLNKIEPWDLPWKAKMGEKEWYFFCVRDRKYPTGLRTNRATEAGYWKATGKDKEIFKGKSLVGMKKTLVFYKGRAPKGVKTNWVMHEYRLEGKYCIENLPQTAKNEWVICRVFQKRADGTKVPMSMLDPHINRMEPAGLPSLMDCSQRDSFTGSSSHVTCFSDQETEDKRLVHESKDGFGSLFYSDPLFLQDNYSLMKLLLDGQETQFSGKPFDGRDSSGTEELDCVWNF
Method in brief: as §1

GST-NAP(1-166) = molecular target: T6, GST-NAP(1-166) (Arabidopsis thaliana, UniProt O49255 1-166); settings: protein: recombinant; tags: GST; chain copies: 2; dsDNA, one strand shown
T6 sequence: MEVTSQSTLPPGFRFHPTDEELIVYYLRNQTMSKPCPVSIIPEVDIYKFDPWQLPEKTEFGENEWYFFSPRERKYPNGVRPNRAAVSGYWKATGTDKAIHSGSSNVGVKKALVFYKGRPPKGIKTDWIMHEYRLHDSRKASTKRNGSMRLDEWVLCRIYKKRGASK
Method in brief: as §1

GST-NST2(1-184) = molecular target: T7, GST-NST2(1-184) (Arabidopsis thaliana, UniProt Q9M274 1-184); settings: protein: recombinant; tags: GST; chain copies: 2; dsDNA, one strand shown
T7 sequence: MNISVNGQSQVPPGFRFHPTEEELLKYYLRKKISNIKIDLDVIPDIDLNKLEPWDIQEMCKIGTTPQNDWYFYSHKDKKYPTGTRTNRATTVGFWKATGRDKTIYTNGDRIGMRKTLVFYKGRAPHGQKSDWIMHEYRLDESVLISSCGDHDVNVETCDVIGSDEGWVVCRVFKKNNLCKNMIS
Method in brief: as §1

GST-VND3 NAC domain = molecular target: T8, GST-VND3 NAC domain (Arabidopsis thaliana, UniProt Q9FH59 12-162); settings: protein: recombinant; tags: GST; chain copies: 2; dsDNA, one strand shown
T8 sequence: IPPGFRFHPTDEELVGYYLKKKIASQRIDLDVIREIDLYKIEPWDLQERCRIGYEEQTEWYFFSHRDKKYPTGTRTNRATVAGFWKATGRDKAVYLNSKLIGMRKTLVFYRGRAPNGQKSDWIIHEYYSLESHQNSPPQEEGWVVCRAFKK
Method in brief: as §1

GST-VND7 NAC domain = molecular target: T9, GST-VND7 NAC domain (Arabidopsis thaliana, UniProt Q9C8W9 9-158); settings: protein: recombinant; tags: GST; chain copies: 2; dsDNA, one strand shown
T9 sequence: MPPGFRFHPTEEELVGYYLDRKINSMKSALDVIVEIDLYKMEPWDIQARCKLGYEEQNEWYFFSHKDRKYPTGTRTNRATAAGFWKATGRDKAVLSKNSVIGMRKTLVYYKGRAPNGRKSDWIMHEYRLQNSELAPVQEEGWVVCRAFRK
Method in brief: as §1

GST-WRKY1(266-371) = GST-WRKY1(266-371) (Arabidopsis thaliana, UniProt Q9SI37 266-371); settings: protein: recombinant; tags: GST; dsDNA, one strand shown
Chain of GST-WRKY1(266-371) (Q9SI37 266-371): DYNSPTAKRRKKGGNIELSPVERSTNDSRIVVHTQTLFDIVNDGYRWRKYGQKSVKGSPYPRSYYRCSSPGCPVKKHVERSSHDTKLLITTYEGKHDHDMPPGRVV
Method in brief: as §1

GST-NTL8 NAC domain = molecular target: T10, GST-NTL8 NAC domain (Arabidopsis thaliana, UniProt Q9XIN7 14-156); settings: protein: recombinant; tags: GST; chain copies: 2; dsDNA, one strand shown
T10 sequence: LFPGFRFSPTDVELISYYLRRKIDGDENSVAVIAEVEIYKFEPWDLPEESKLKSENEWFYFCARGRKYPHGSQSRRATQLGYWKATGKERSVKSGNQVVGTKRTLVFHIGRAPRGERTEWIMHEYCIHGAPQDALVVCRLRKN
Method in brief: as §1

GST-SND1(1-203) = molecular target: T11, GST-SND1(1-203) (Arabidopsis thaliana, UniProt Q9LPI7 1-203); settings: protein: recombinant; tags: GST; chain copies: 2; dsDNA, one strand shown
T11 sequence: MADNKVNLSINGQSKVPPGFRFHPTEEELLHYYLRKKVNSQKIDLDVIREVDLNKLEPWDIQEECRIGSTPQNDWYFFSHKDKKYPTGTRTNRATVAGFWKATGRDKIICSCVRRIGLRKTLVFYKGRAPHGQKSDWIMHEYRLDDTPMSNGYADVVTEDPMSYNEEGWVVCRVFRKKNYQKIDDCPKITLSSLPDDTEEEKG
Method in brief: as §1

GST-NTL6(1-168) = GST-NTL6(1-168) (Arabidopsis thaliana, UniProt Q9SCK6 1-168); settings: protein: recombinant; tags: GST; chain copies: 2; dsDNA, one strand shown
Chain of GST-NTL6(1-168) (Q9SCK6 1-168): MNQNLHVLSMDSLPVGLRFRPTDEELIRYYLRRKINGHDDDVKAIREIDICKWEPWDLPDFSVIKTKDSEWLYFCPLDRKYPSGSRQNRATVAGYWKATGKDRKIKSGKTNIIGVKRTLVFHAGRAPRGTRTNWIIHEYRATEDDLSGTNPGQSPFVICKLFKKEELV
Method in brief: as §1

Sequence	binding signal (GST-ANAC092(1-176))	binding signal (GST-ANAC019 NAC domain)	binding signal (GST-ANAC055(1-171))	binding signal (GST-ATAF1 NAC domain)	binding signal [1]	binding signal (GST-NAP(1-166))	binding signal (GST-NST2(1-184))	binding signal (GST-VND3 NAC domain)	binding signal (GST-VND7 NAC domain)	binding signal (GST-WRKY1(266-371))	binding signal (GST-NTL8 NAC domain)	binding signal (GST-SND1(1-203))	binding signal (GST-NTL6(1-168))
ACGGCAGT	0.207 E-score	0.418 E-score	0.311 E-score	0.212 E-score	0.263 E-score	0.0813 E-score	0.138 E-score	0.342 E-score	0.238 E-score	0.0779 E-score	–	–	–
GCACTCAA	0.391 E-score	–	–	0.0807 E-score	0.426 E-score	–	0.196 E-score	–	–	–	0.0643 E-score	0.263 E-score	–
GCTAAGCA	–	–	–	–	–	–	0.0614 E-score	–	–	–	–	0.155 E-score	0.411 E-score
CTACGCGA	–	–	–	–	0.177 E-score	–	0.0539 E-score	–	–	–	–	0.417 E-score	–
GCACGCGA	0.287 E-score	–	–	–	0.429 E-score	–	0.191 E-score	–	–	–	–	0.286 E-score	–
CACGCGAA	0.343 E-score	–	0.0997 E-score	–	0.402 E-score	–	0.188 E-score	–	–	–	0.0576 E-score	0.213 E-score	0.17 E-score
AATGTCAA	–	–	0.155 E-score	0.19 E-score	–	0.13 E-score	0.0715 E-score	0.104 E-score	0.0638 E-score	0.404 E-score	–	–	–
GTTGGTCA	–	–	0.182 E-score	0.131 E-score	–	0.117 E-score	–	0.0931 E-score	0.0967 E-score	0.448 E-score	–	–	–
ATATTGAC	–	–	–	0.167 E-score	–	0.178 E-score	–	0.169 E-score	0.0695 E-score	0.453 E-score	–	–	–
ACACGGTA	0.437 E-score	0.286 E-score	0.265 E-score	0.21 E-score	0.443 E-score	0.234 E-score	0.202 E-score	0.227 E-score	0.123 E-score	–	–	–	–
CAAGACCA	0.106 E-score	–	0.092 E-score	0.0751 E-score	–	–	0.0893 E-score	0.0681 E-score	–	0.408 E-score	–	–	0.0845 E-score
CTTGACCA	0.0818 E-score	0.0734 E-score	0.104 E-score	0.145 E-score	–	–	0.1 E-score	0.119 E-score	–	0.484 E-score	–	–	–
CCACGGAA	0.219 E-score	0.427 E-score	0.326 E-score	0.211 E-score	0.244 E-score	0.149 E-score	0.123 E-score	0.343 E-score	0.316 E-score	–	0.107 E-score	–	0.117 E-score
AGTCGTGC	–	0.412 E-score	0.341 E-score	0.264 E-score	–	–	–	0.324 E-score	0.273 E-score	0.294 E-score	–	–	–
